From PubChem BioAssay (NCI)
The panel holds about 79,000 compounds, 15% with a hit somewhere; the sample as a whole holds those more often. Active and inactive are the calls of the source. Rule as the data show it: active = growth inhibition above about 70%; inactive = the rest.

Assays:
[1] = NCI Yeast Anticancer Drug Screen. Data for the rad52 strain (AID 147);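 also: 0% = growth of vehicle-treated control cultures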; details: S. cerevisiae rad52 mutant growth inhibition, hits give high values
Procedure, shortened: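 Here a repair-compromised yeast strain receives each compound; its growth is then quantified and normalised to vehicle-only controls.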

[2] = NCI Yeast Anticancer Drug Screen. Data for the rad50EPP+ strain (AID 151);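 also: 0% = growth of vehicle-treated control cultures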; details: S. cerevisiae rad50 mutant strain, hits give high values
Procedure, shortened: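 Read-out is yeast growth inhibition relative to vehicle; cells used were the rad50EPP+ strain.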

[3] = NCI Yeast Anticancer Drug Screen. Data for the mgt1 strain (AID 153); details: S. cerevisiae mgt1 mutant growth inhibition, hits give high values
Procedure, shortened: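 Measured: inhibition of mgt1 yeast growth by compound, normalized to vehicle-treated cultures.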

[4] = NCI Yeast Anticancer Drug Screen. Data for the rad50 strain (AID 155);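 also: 0% = growth of vehicle-only cultures of the same strain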; details: S. cerevisiae rad50 strain growth inhibition, hits give high values
Procedure, shortened: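 Growth of the mutant yeast was measured after compound exposure and referenced to vehicle-treated cultures.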

[5] = NCI Yeast Anticancer Drug Screen. Data for the mec2-1 strain (AID 157); details: S. cerevisiae mec2-1 strain, hits give high values
Procedure, shortened: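 Using mec2-1 yeast: add compound, measure growth, express inhibition versus vehicle-treated cultures.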

[6] = NCI Yeast Anticancer Drug Screen. Data for the rad14 strain (AID 159);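 also: 0% = growth of vehicle-treated control cultures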; details: S. cerevisiae rad14 strain growth inhibition, hits give high values
Procedure, shortened: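 Here, inhibition of yeast growth was measured after compound exposure, using a strain with a genetic defect in DNA damage repair and vehicle-treated cultures as the reference.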

[7] = NCI Yeast Anticancer Drug Screen. Data for the sgs1 mgt1 strain (AID 161);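 also: 0% = growth of cultures given vehicle only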; details: S. cerevisiae sgs1 mgt1 strain, hits give high values
Procedure, shortened: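 This yeast growth screen uses a strain with defined DNA-repair lesions; compound-treated growth is compared with vehicle-treated growth.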

[8] = NCI Yeast Anticancer Drug Screen. Data for the CLN2oe strain (AID 163);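 also: 0% = growth of vehicle-only control cultures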; details: S. cerevisiae CLN2oe strain, hits give high values
Procedure, shortened: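 Whole-cell yeast growth assay. A strain engineered for altered cell-cycle control received compound, and inhibition relative to vehicle-treated cultures was recorded.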

[9] = NCI Yeast Anticancer Drug Screen. Data for the cln2 rad14 strain (AID 165);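 also: 0% = growth equal to vehicle treated cultures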; details: S. cerevisiae cln2 rad14 strain, hits give high values
Procedure, shortened: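 Yeast strain cln2 rad14, bearing defects in cell cycle control and DNA repair, serves as the test system; values reflect growth inhibition compared with vehicle.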

[10] = NCI Yeast Anticancer Drug Screen. Data for the bub3 strain (AID 167); details: S. cerevisiae bub3 mutant strain, hits give high values
Procedure, shortened: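 Whole-cell yeast assay. The mutant strain was incubated with compounds, and growth inhibition was determined by comparison with vehicle-treated cells.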

[11] = NCI Yeast Anticancer Drug Screen. Data for the mlh1 strain (AID 171);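 also: 0% = growth of vehicle-treated control cultures of the same strain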; details: S. cerevisiae mlh1 strain growth inhibition, hits give high values
Procedure, shortened: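 A yeast strain with a defined genetic lesion serves as the test organism. Cultures receive compound or vehicle, and growth is measured.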

[12] = NCI Yeast Anticancer Drug Screen. Data for the sgs1 strain (AID 173);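 also: 0% = growth of vehicle-only control cultures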; details: S. cerevisiae sgs1 mutant, hits give high values
Procedure, shortened: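 A genetically defined yeast mutant is incubated with the test compound, and its growth is compared to that of the same strain given vehicle.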

[13] = NCI Yeast Anticancer Drug Screen. Data for the mlh1 rad18 strain (AID 175); details: S. cerevisiae mlh1 rad18 strain growth inhibition, hits give high values
Procedure, shortened: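 Steps: expose repair-defective yeast to compound; measure growth; express inhibition against vehicle-treated controls.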

[14] = NCI Yeast Anticancer Drug Screen. Data for the rad18 strain (AID 177); details: S. cerevisiae rad18 mutant growth inhibition, hits give high values
Procedure, shortened: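 Measured value is growth inhibition of a yeast strain bearing a DNA repair alteration, referenced to vehicle-treated cells.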

[15] = NCI Yeast Anticancer Drug Screen. Data for the wt1 strain (AID 149);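 also: 0% = growth of vehicle-treated wt1 cultures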; details: S. cerevisiae wt1 strain (SPY 50644) growth inhibition, hits give high values
Procedure, shortened: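 Measured: growth of wt1 yeast under compound versus vehicle treatment, reported as inhibition.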

[16] = NCI Yeast Anticancer Drug Screen. Data for the wt2 strain (AID 169);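 also: 0% = growth of vehicle-treated yeast cultures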; details: S. cerevisiae wt2 strain growth inhibition, hits give high values
Procedure, shortened: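 Treated yeast vs. vehicle-treated yeast: growth inhibition determined.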

[17] = at 5.0 µM (retest, dose inferred, filed as 0.5)
[18] = at 50.0 µM (retest, dose inferred, filed as 5.0)

Measured: growth inhibition

[N-]=[N+]=NC1(c2ccccc2)C(=O)Nc2ccccc2C1=O (stereo not drawn)
inactive: [1]; at 1.2 µM -2% | [1]; at 3.7 µM 0% | [1]; at 11.0 µM 4% | [1]; at 33.0 µM 20% | [1]; at 100.0 µM 49% | [2]; at 1.2 µM 0% | [2]; at 3.7 µM 3% | [2]; at 11.0 µM 6% | [2]; at 33.0 µM 9% | [2]; at 100.0 µM 7% | [3]; at 1.2 µM -3% | [3]; at 3.7 µM -6% | [3]; at 11.0 µM 8% | [3]; at 33.0 µM 2% | [3]; at 100.0 µM 27% | [4]; at 1.2 µM -4% | [4]; at 3.7 µM -2% | [4]; [17] -4% | [4]; at 11.0 µM -20% | [4]; at 33.0 µM 17% | [4]; [18] 14% | [4]; at 50.0 µM 67% | [4]; at 100.0 µM 37% | [5]; at 1.2 µM 2% | [5]; at 3.7 µM 2% | [5]; [17] -23% | [5]; at 11.0 µM 6% | [5]; at 33.0 µM 19% | [5]; [18] 1% | [5]; at 100.0 µM 33% | [6]; at 1.2 µM -3% | [6]; at 3.7 µM -1% | [6]; at 11.0 µM 8% | [6]; at 33.0 µM 12% | [6]; at 100.0 µM 21% | [7]; [17] -20% | [7]; [18] 16% | [7]; at 50.0 µM 67.7% | [8]; at 1.2 µM -5% | [8]; at 3.7 µM -5% | [8]; at 11.0 µM 3% | [8]; at 33.0 µM 35% | [8]; at 100.0 µM 61% | [9]; [17] -3% | [9]; [18] 29% | [10]; at 1.2 µM -4% | [10]; at 3.7 µM -1% | [10]; [17] -28% | [10]; at 11.0 µM 18% | [10]; at 33.0 µM 41% | [10]; [18] 61% | [10]; at 100.0 µM 59% | [11]; at 1.2 µM -2% | [11]; at 3.7 µM -5% | [11]; at 11.0 µM 1% | [11]; at 33.0 µM 12% | [11]; at 100.0 µM 17% | [12]; at 1.2 µM -1% | [12]; at 3.7 µM 2% | [12]; at 11.0 µM 9% | [12]; at 33.0 µM 27% | [12]; at 100.0 µM 39% | [13]; [17] -22% | [13]; [18] 46% | [13]; at 50.0 µM 58% | [14]; at 1.2 µM -2% | [14]; at 3.7 µM 1% | [14]; at 11.0 µM 7% | [14]; at 33.0 µM 19% | [14]; at 100.0 µM 50%
active: [5]; at 50.0 µM 81.3% | [9]; at 50.0 µM 81.1% | [10]; at 50.0 µM 75.5%

COc1cccc(C(NC2=NCCC=N2)c2cc3c(cc2O)OCO3)c1O (stereo not drawn)
active: [4]; [18] 72% | [7]; [18] 77% | [7]; at 50.0 µM 72.3% | [10]; [18] 73%
inactive: [1]; at 1.2 µM -1% | [1]; at 3.7 µM 2% | [1]; at 11.0 µM 21% | [1]; at 33.0 µM 56% | [1]; at 100.0 µM 66% | [15]; at 1.2 µM -2% | [15]; at 3.7 µM -4% | [15]; at 11.0 µM 2% | [15]; at 33.0 µM 5% | [15]; at 100.0 µM 8% | [3]; at 1.2 µM -1% | [3]; at 3.7 µM -5% | [3]; at 11.0 µM 12% | [3]; at 33.0 µM -22% | [3]; at 100.0 µM 10% | [4]; at 1.2 µM -1% | [4]; at 3.7 µM -1% | [4]; [17] -11% | [4]; at 11.0 µM -36% | [4]; at 33.0 µM 26% | [4]; at 50.0 µM 41.8% | [4]; at 100.0 µM 39% | [5]; at 1.2 µM 1% | [5]; at 3.7 µM -3% | [5]; [17] -20% | [5]; at 11.0 µM 7% | [5]; at 33.0 µM 15% | [5]; [18] 61% | [5]; at 50.0 µM 23.6% | [5]; at 100.0 µM 22% | [6]; at 1.2 µM 6% | [6]; at 3.7 µM 5% | [6]; at 11.0 µM 8% | [6]; at 33.0 µM 12% | [6]; at 100.0 µM 29% | [7]; [17] -47% | [8]; at 1.2 µM -2% | [8]; at 3.7 µM -8% | [8]; at 11.0 µM -1% | [8]; at 33.0 µM 4% | [8]; at 100.0 µM 21% | [9]; [17] 26% | [9]; [18] 13% | [9]; at 50.0 µM 44.6% | [10]; at 1.2 µM -9% | [10]; at 3.7 µM -3% | [10]; [17] -57% | [10]; at 11.0 µM -3% | [10]; at 33.0 µM -1% | [10]; at 50.0 µM 37.5% | [10]; at 100.0 µM 5% | [16]; at 1.2 µM 0% | [16]; at 3.7 µM 1% | [16]; at 11.0 µM 5% | [16]; at 33.0 µM 18% | [16]; at 100.0 µM 25% | [11]; at 1.2 µM -4% | [11]; at 3.7 µM -3% | [11]; at 11.0 µM 2% | [11]; at 33.0 µM 3% | [11]; at 100.0 µM 4% | [12]; at 1.2 µM 4% | [12]; at 3.7 µM 6% | [12]; at 11.0 µM 21% | [12]; at 33.0 µM 46% | [12]; at 100.0 µM 57% | [14]; at 1.2 µM -2% | [14]; at 3.7 µM 0% | [14]; at 11.0 µM 9% | [14]; at 33.0 µM 23% | [14]; at 100.0 µM 56%

Cc1ccc(NC(Nc2ccc(C)cc2C)=C(C(Cl)=C(Cl)Cl)[N+](=O)[O-])c(C)c1
inactive: [1]; at 1.2 µM 4% | [1]; at 3.7 µM 10% | [15]; at 1.2 µM 2% | [15]; at 3.7 µM 3% | [15]; at 11.0 µM 34% | [3]; at 1.2 µM 0% | [3]; at 3.7 µM 4% | [3]; at 11.0 µM 21% | [4]; at 1.2 µM 1% | [4]; at 3.7 µM 4% | [6]; at 1.2 µM 2% | [6]; at 3.7 µM 2% | [6]; at 11.0 µM 25% | [8]; at 1.2 µM -3% | [8]; at 3.7 µM -1% | [8]; at 11.0 µM 48% | [9]; [17] 27% | [10]; at 1.2 µM -2% | [10]; at 3.7 µM -4% | [10]; [17] 67% | [10]; at 11.0 µM 30% | [16]; at 1.2 µM 2% | [16]; at 3.7 µM 4% | [16]; at 11.0 µM 47% | [11]; at 1.2 µM 1% | [11]; at 3.7 µM 5% | [11]; at 11.0 µM 35% | [12]; at 1.2 µM 1% | [12]; at 3.7 µM 11%
active: [1]; at 11.0 µM 78% | [1]; at 33.0 µM 99% | [1]; at 100.0 µM 94% | [15]; at 33.0 µM 99% | [15]; at 100.0 µM 96% | [3]; at 33.0 µM 99% | [3]; at 100.0 µM 95% | [4]; [17] 90% | [4]; at 11.0 µM 72% | [4]; at 33.0 µM 99% | [4]; [18] 98% | [4]; at 50.0 µM 98% | [4]; at 100.0 µM 92% | [6]; at 33.0 µM 99% | [6]; at 100.0 µM 94% | [7]; [17] 94% | [7]; [18] 99% | [7]; at 50.0 µM 98.9% | [8]; at 33.0 µM 99% | [8]; at 100.0 µM 94% | [9]; [18] 98% | [9]; at 50.0 µM 98.7% | [10]; at 33.0 µM 99% | [10]; [18] 98% | [10]; at 50.0 µM 98.3% | [10]; at 100.0 µM 91% | [16]; at 33.0 µM 99% | [16]; at 100.0 µM 94% | [11]; at 33.0 µM 99% | [11]; at 100.0 µM 94% | [12]; at 11.0 µM 70%
